In PubChem BioAssay AID2314 (National Center for Advancing Translational Sciences (NCATS), 2010) one finds max response data, which are given here for 61 compounds.

Where “and” joins values, the source holds several entries; their conditions need not be identical. Equal entries are not always repeated. About 37,000 (12%) of roughly 300,000 compounds were called active. The full list was thinned out, with actives kept by preference. Values without a mark were called inactive. Rule as the data show it: active = max response mostly above about 13% (no sharp cut-off); inactive = mostly below about 14%.

This assay can be described thus: Cycloheximide Counterscreen for Small Molecule Inhibitors of Shiga Toxin. Also: read at 38.3 µM for the half of the compounds with a filed dose; 0% is about no effect. The following applies: cell reporter, cycloheximide protein synthesis inhibition counterscreen; hits give high values. (The purpose of a counterscreen is to sort out artefacts and off-target activity.)
Regarding `COc1ccc(N=C(C)c2sc3ccccc3c2O)cc1`, the max response was 43.2% (active).

On to `Cc1noc(C)c1S(=O)(=O)Nc1cc(C(F)(F)F)ccc1N1CCOCC1`, for which the max response was 1.06%.

Consider `Cc1ccccc1C(=O)N1CCC(C(=O)Nc2ccc(S(=O)(=O)N(C)C(C)C)cc2)CC1`, for which the max response was 4.98%.

Take `CC(c1ccco1)N(C(=O)COc1ccccc1[N+](=O)[O-])c1ccccn1` (stereo unspecified): the max response is 20.7%.

On to `CC1CN(C(=S)Nc2cccc(F)c2)CC(C)O1` (stereo unspecified), for which the max response is -2.61%.

As for `Cc1ccc(OCCOc2cccc(/C=N/NC(N)=O)c2)cc1`, the max response was 15.2% (active).

Regarding `Cn1c(SCC(=O)N2CCCC2)nnc1-c1ccc2c(c1)OCO2`, the max response was 18.9% (active).

In the case of `O=S(=O)(c1ccccc1)c1nc(Cc2ccccc2)oc1N1CCOCC1`, the max response was -5.23%.

Turning to `O=C1[C@@H]2C(c3cccnc3)=NO[C@@H]2C(=O)N1c1ccc(Cl)cc1Cl`, the max response was -1.88%.

Take `CC(=O)Nc1ccc(-c2cn3cccnc3n2)cc1`: the max response was 25.4% (active).

Take `CC(Oc1ccccc1)C(=O)Nc1c2c(nn1-c1ccccc1)CS(=O)C2` (stereo unspecified): the max response was -2.14%.

Consider `CCc1ccccc1NC(=O)[C@@H]1CCC(=O)N1C1OC(=O)c2c1ccc(OC)c2OC` (stereo partly specified), for which the max response was -2.07%.

For the compound `CC(C)c1ccc(NC(=O)[C@@H](NC(=O)N2CC(=O)Nc3ccccc32)C(C)C)cc1`, the max response is 1.52%.

In the case of `O=[N+]([O-])c1ccc(N(CCO)Cc2ccccc2)c([N+](=O)[O-])c1`, the max response is -2.22%.

`COc1ccccc1N=Cc1c(O)c2ccccc2oc1=O`: the max response is 9.95%.

On to `O=C(NNc1ccccc1Cl)C(O)(c1cccc(C(F)(F)F)c1)c1cccc(C(F)(F)F)c1`, for which the max response was -4.75%.

For `Cn1c(CCN2CCCCCC2)nc2cc(NC(=O)Nc3ccccc3)ccc21`, the max response is 59.7% (active).

With `CCCc1ccc(OCC(O)CN2CCN(CCO)CC2)cc1` (stereo unspecified), the max response was -1.67%.

`O=C(O)C1CCN(C(=O)OCc2ccccc2)CC1`: the max response is 40.2% (active).

On to `COc1ccccc1Oc1ccc(N2CC(C(=O)OCC(=O)c3ccc(F)cc3)CC2=O)cc1` (stereo unspecified), for which the max response was 1.71%.

Regarding `CCc1nc2ccc(C(=O)N3CCN(c4cccc(Cl)c4)CC3)cc2nc1CC`, the max response was -0.581%.

`O=c1c(-c2ccccc2)coc2cc(O)ccc12`: the max response was 51.6% (active).

In the case of `CCN(CC)CCCNC(=O)c1cc2c(=O)[nH]c3ccc(C)cc3c2s1`, the max response was 0.225%.

Consider `CCOC(=O)C1(CCOc2ccccc2)CCN(C(=O)c2cncs2)CC1`, for which the max response was 1.41%.

With `Cc1nc(Cl)c(C#N)c2c1CCCC2`, the max response is 4.78%.

On to `O=C(Nc1cccc(-c2cscn2)c1)C1CCN(Cc2ccsc2)CC1`, for which the max response is -0.646%.

For the compound `COc1ccc(-c2nc3c(s2)CCc2onc(-c4ccc(OC)cc4)c2-3)cc1`, the max response was -2.4%.

As for `CN(c1ccccc1)S(=O)(=O)c1ccc(Cl)c(C(=O)NCCc2c[nH]c3ccccc23)c1`, the max response was -2.81%.

In the case of `Cc1c(C(=O)N2CCCC2)c(S(=O)(=O)NCC(C)c2ccccc2)c(C)n1C` (stereo unspecified), the max response is -6.59%.

As to `C=CCOc1ccccc1NC(=O)CN1C(=O)CNC1=O`, the max response was 0.268%.

As for `CC(=O)c1ccc(NC(=O)c2sc3nc4n(c(=O)c3c2C)CCCCC4)cc1`, the max response is 47.8% (active).

For the compound `COc1cccc(N2C(=O)CN(Cc3ccccc3)C2=S)c1`, the max response was -1.8%.

For the compound `COC(=O)c1c(C)oc(C)c1S(=O)(=O)Nc1ccc(C(C)C)cc1`, the max response was -1.83%.

In the case of `O=C(Cc1ccc(S(=O)(=O)N2CCOCC2)s1)NCCC(c1ccccc1)c1ccccc1`, the max response was -2.5%.

Turning to `Cc1cc(C2=NNC(=Nc3ccc(S(=O)(=O)N4CCOCC4)cc3)SC2)c(C)n1CC1CCCO1` (stereo unspecified), the max response is 19.4%.

As for `COc1ccc(NS(=O)(=O)c2ccc(NC(=O)c3ccc(N(C)S(C)(=O)=O)cc3)cc2)cc1`, the max response is -6.86%.

As to `Cc1ccc(Cn2ncc3c4sc(C)cc4n(C)c3c2=O)c(C)c1`, the max response is 5.87%.

Take `CCOC(=O)c1ccc2[nH]c3c(c2c1)CCCC3NC=O` (stereo unspecified): the max response was 13.2% (active).

In the case of `CCOC(=O)C1=C(O)/C(=C/c2ccc(OCC(=O)Nc3ccc(C)cc3)cc2)N=C1C`, the max response is -7%.

Turning to `Cc1ccc(OCC(=O)Nc2ccc(S(=O)(=O)Nc3ccccn3)cc2)cc1`, the max response was 1.04%.

For the compound `O=C(CC1Nc2ccccc2NC1=O)Nc1ccccc1` (stereo unspecified), the max response was 31% (active).

As to `CCN1C(=O)/C(=C2/Sc3ccccc3N2CCCS(=O)(=O)O)SC1=S`, the max response was -1.1% and 2.76%.

As to `Cn1c(CCC(=O)OCC(=O)NCc2ccccc2Cl)nc(=O)c2ccccc21`, the max response was -1.91%.

Regarding `CN(Cc1cccnc1)C(=O)c1cc(COc2ccc3ncccc3c2)on1`, the max response is 7.18%.

Take `COc1ccc(OCCn2ccnc2C)cc1`: the max response was -3.23%.

With `CCN(CC)c1ccc(NC(=O)CCc2nnc3ccc(N4CCCCC4)nn23)c(C)c1`, the max response is -1.8%.

`CCOc1cc(NC(=O)c2ccccc2C(=O)O)c(OCC)cc1NC(=O)c1ccccc1F`: the max response was -0.886%.

As for `COc1ccc(C(=O)N2CCCCC2C(=O)Nc2ccc(-n3nc(C)cc3C)cc2)o1` (stereo unspecified), the max response was -1.42%.

For the compound `O=C(OCC(=O)c1cccs1)C1=COCCO1`, the max response was 51.4% (active).

On to `CCOC(=O)c1c(NC(=S)NC(=O)/C=C/c2cccs2)sc(C)c1C`, for which the max response was -0.873%.

Turning to `Cc1cccc(N(C(=O)Cn2nnc(-c3ccc(C)o3)n2)C(C(=O)NC2CCCC2)c2ccncc2)c1` (stereo unspecified), the max response was 1.36%.

For the compound `Cn1c(CNC(=O)c2ccco2)nnc1SCC(=O)N1CCN(c2ccccc2)CC1`, the max response is -0.554%.

As to `CCNC(=O)COC(=O)/C=C/c1c(C)nn(Cc2cccc(OC)c2)c1Cl`, the max response was -1.93%.

As for `O=C(C[n+]1ccc2c(c1)nnn2-c1ccccc1)c1ccc(Cl)cc1`, the max response was 6.33%.

As for `CCOC(=O)C1CN(S(=O)(=O)c2ccc(OC)cc2)c2cc(Cl)ccc2O1` (stereo unspecified), the max response was -3.3%.

For the compound `CN1CCC(CN)(N2CCN(c3ccccc3)CC2)CC1`, the max response is -3.21%.

On to `O=C(Nc1cccc2cccnc12)c1cccc(N2C(=O)CCC2=O)c1`, for which the max response is -3.63%.

For the compound `O=C1CSC(=S)N1/N=C/c1ccc(O)c([N+](=O)[O-])c1`, the max response was 2.96%.

With `Cc1ccc(-c2nc(COC(=O)c3c(C)noc3C)cs2)cc1`, the max response was 73.1% (active).

As to `Cn1cc(C(=O)NCc2ccccc2F)cn1`, the max response was -3.82%.

For the compound `CCSc1nsc(NC(=O)Nc2ccccc2OC)n1`, the max response is 29.3% (active).
